Laboratory results taken from PubChem BioAssay AID651699 (Sanford-Burnham Center for Chemical Genomics, 2012).
About 2,100 (0.58%) of roughly 360,000 compounds were called active. The sample holds actives, similar compounds and a random draw of the others, so the mix is not that of the screen. No stated cut-off is given here; in the data, active means inhibition above about 36%; inactive means the rest.

biological target: NEDD8-conjugating enzyme Ubc12 (Homo sapiens) + NEDD8-activating enzyme E1 regulatory subunit (Homo sapiens) (UniProt P61081+Q13564); test: inhibitors of cullin neddylation, primary screen, biochemical, TR-FRET, uHTS, NAE and Ubc12 (AID 651699); conditions: at 25 µM, stronger effect = higher value
Sequence (P61081 whole entry, looked up): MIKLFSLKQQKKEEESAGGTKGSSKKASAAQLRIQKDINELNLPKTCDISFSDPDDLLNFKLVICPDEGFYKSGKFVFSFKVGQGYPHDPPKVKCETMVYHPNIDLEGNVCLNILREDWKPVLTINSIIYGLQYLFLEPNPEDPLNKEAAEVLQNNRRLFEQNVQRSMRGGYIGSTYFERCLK
Sequence (Q13564 whole entry, looked up): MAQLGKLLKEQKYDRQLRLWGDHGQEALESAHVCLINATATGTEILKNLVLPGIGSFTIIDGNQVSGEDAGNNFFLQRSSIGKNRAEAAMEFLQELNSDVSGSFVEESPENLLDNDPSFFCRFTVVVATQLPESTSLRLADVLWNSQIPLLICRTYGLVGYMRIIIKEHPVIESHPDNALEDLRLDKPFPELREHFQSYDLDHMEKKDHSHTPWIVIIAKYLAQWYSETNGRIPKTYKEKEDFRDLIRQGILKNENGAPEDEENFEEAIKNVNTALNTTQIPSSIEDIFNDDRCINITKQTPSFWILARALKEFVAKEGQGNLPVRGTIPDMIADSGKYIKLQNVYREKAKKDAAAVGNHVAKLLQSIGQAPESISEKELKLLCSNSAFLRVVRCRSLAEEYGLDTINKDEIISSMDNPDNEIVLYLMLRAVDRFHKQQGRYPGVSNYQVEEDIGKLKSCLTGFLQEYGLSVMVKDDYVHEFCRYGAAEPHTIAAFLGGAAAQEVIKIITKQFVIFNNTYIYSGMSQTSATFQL

Compound	inhibition
Fc1ccccc1/C=N/Nc1cc(N2CCCCC2)ncn1	9.65% (inactive)
COc1cccc(Cn2cc(/C=N/NC(=O)c3cc(O)cc(O)c3)c3ccccc32)c1	57.8% (active)
S=c1[nH]nc(/C=C/c2ccccc2)o1	40.5% (active)
CCOc1cc(/C=N/NC(=O)c2cccc(S(=O)(=O)N3CCOCC3)c2)ccc1OCC(=O)N(C)C	6.83% (inactive)
CSCCC(NC(=O)c1ccc(Cl)cc1Cl)C(=O)NNC(=O)c1csc(N2CCOCC2)n1 (stereo not given)	31% (inactive)
CC(OC(=O)/C=C/c1ccccc1)C(=O)Nc1ccc(C(N)=O)cc1 (stereo not given)	9.24% (inactive)
Cc1ccc(CSCC(=O)N(C)CC(=O)Nc2ccc(C)cc2)cc1	5.66% (inactive)
O=C(NNC(=S)NC1CC2CCC1C2)c1ccc(Cl)cc1 (stereo not given)	62.7% (active)
COc1ccc(C2OC(=O)CC2C(=O)NC(C)C)cc1 (stereo not given)	4.68% (inactive)
CCN(c1ccccc1)S(=O)(=O)c1ccc(OCC(=O)N2CCCC2)cc1	-24.7% (inactive)
CCOc1cc(C(=O)Nc2c(C)ccc3nsnc23)cc(OCC)c1OCC	41.7% (active)
CCOC(=O)C1CCCN(C(=O)C2CCN(S(=O)(=O)c3ccc(Cl)c(C(F)(F)F)c3)CC2)C1 (stereo not given)	-19.5% (inactive)
Cc1ccc(NC(=O)CC2C(=O)N(Cc3ccccc3)C(=S)N2NC(=O)c2cccc(F)c2)c(C)c1 (stereo not given)	2.05% (inactive)
C[C@H](O)[C@@H]1C(=O)N2CCc3ccc(N4CCOCC4)cc3[C@@H]2C[C@@H]1N(C)C(=O)C(C)(C)C	22% (inactive)
CC1(C)C2CC=C(/C=N/NC(=O)C3CC3)C1C2 (stereo not given)	-0.11% (inactive)
COc1ccc2oc(C(=O)NCC(Cc3ccccc3)N(C)C)c(C)c2c1 (stereo not given)	43.3% (active)
O=C(C1CC1)N1N=C(c2ccc(Br)cc2)CC1(O)C(F)(F)F (stereo not given)	-17% (inactive)
CC(C)(C)NS(=O)(=O)CC12CCC(CC1=O)C2(C)C (stereo not given)	4.11% (inactive)
O=C(CNC(=O)c1ccccc1Br)NNC(=O)c1cccs1	7.39% (inactive)
CCOc1ccc2[nH]c(=O)c(CN(Cc3nnnn3Cc3ccccc3)CC3CCCO3)cc2c1 (stereo not given)	48% (active)
COc1ccc2[nH]c(C(=O)N/N=C/c3cc(OC)c(OC)c(OC)c3)cc2c1	59.3% (active)
CCOC(=O)C1=C(N)N2C(=O)C(C)SC2=C(C(=O)OCC)C1c1cc(OC)c(OC)c(OC)c1 (stereo not given)	-1.53% (inactive)
Cn1c(=O)c(C(=O)Nc2ncccn2)c(O)c2ccccc21	27.6% (inactive)
COc1cccc(OC)c1C(=O)Nc1ccc(Cc2ccncc2)cc1	7.29% (inactive)

Compound	inhibition
Cc1ccc(C2CC(c3cccc(NS(C)(=O)=O)c3)=NN2S(C)(=O)=O)cc1 (stereo not given)	7.24% (inactive)
CCC(C)c1ccc(NC(=O)COC(=O)C2CCCC2)cc1 (stereo not given)	-5.48% (inactive)
COc1cc(C2C(C(=O)c3cccs3)=C(O)C(=O)N2CCN2CCOCC2)ccc1OCCC(C)C (stereo not given)	-13.5% (inactive)
CCC(C)c1ccc(NC(=S)NCc2ccccn2)cc1 (stereo not given)	3.21% (inactive)
COCc1ccc(C(=O)N2CCc3c([nH]c4ccccc34)C2c2ccccn2)s1 (stereo not given)	-1.93% (inactive)
CC(=O)Nc1cc(-c2ccc(N3CCN(C)CC3)cc2)cn2c(-c3ccc(F)cc3)cnc12	42.2% (active)
CN(Cc1ccccc1)C(=O)CCC1CCN(C(=O)c2ccco2)CC1	6.05% (inactive)
CCCNC(=O)CCn1nc(-c2ccccc2)c2ccccc2c1=O	-0.32% (inactive)
NS(=O)(=O)c1ccc2nc(NC(=O)CS(=O)(=O)c3ccc(F)cc3)sc2c1	1.17% (inactive)
COc1ccc(-n2nc(C(=O)NCC(=O)N3CCN(c4ccccc4OC)CC3)c3ccccc3c2=O)c(OC)c1	6.66% (inactive)
C=CCOC(=O)C1=C(C)N=C2SCCC(=O)N2C1/C=C/c1ccccc1OC (stereo not given)	-7.53% (inactive)
O=C(C[C@@H]1C/C=C\CCC(=O)OC[C@@H]2CCCN2C1=O)NCCO	-13.4% (inactive)
O=C(Cn1nnc(-c2ccccc2)n1)N/N=C/c1ccc(-c2ccc(Cl)cc2)o1	28.8% (inactive)
C[N+](C)(C)CCNC(=O)c1cc[n+](Cc2ccccc2)c(/C=N/O)c1	-22.5% (inactive)
COCCCNc1nc2ccccc2nc1NS(=O)(=O)c1ccc(F)cc1	37.4% (active)
O=C(CCc1nnc(Cc2ccc3c(c2)OCO3)o1)NCCc1ccccc1Cl	-1.6% (inactive)
COc1ccc(CN(CC(=O)NC2CCCC2)C(=O)CCC(=O)Nc2cc(C)on2)cc1	6.41% (inactive)
O=C(NCC1CCCO1)c1cc2c([nH]c3ccccc32)c(-c2ccc(F)cc2)n1 (stereo not given)	21% (inactive)
COC(=O)C1=CN(Cc2ccc(OC)cc2)C=C(C(=O)OC)C1c1ccc(O)c(OC)c1	40.7% (active)
NC(=O)C1CCN(C(=O)/C(=C/c2ccco2)NC(=O)c2ccccc2)CC1	2.01% (inactive)
COc1ccc2c(c1OC)C(=O)N(c1ccc(O)cc1)C2	14.7% (inactive)
Cc1ncc(CO)c(/C=N/NC(=O)c2cccc(S(=O)(=O)N3CCCC3)c2)c1O	47.2% (active)
O=C(NC(=S)Nc1ccc(Cl)c(C(=O)O)c1)c1cncc(Br)c1	-4.06% (inactive)
CC(=O)Nc1nc(C)c(-c2csc(Nc3ccc(S(N)(=O)=O)cc3)n2)s1	77% (active)

Compound	inhibition
CC1(C)S[C@@H]2[C@H](NC(=O)COc3ccccc3)C(=O)N2C1C(=O)OCc1ccccc1 (stereo not given in full)	3.84% (inactive)
CC(C)c1ccc(CC(=O)N2CCC2(C)C(=O)NS(=O)(=O)c2ccc(C(C)(C)C)cc2)cc1 (stereo not given)	-0.27% (inactive)
O=C(CN1CCN(C2CCS(=O)(=O)C2)CC1)N1N=C(c2ccc(Cl)cc2)CC1c1ccco1 (stereo not given)	3.58% (inactive)
COc1cccc(Nc2nnc(SCC(=O)N3CC(C)OC(C)C3)s2)c1 (stereo not given)	-4.5% (inactive)
Cc1ccc(C)c(NC(=O)COC(=O)CSc2ccccc2)c1	4.31% (inactive)
O=C(NNC(=O)C1C2CCC(C2)C1C(=O)O)c1ccc(Cl)cc1 (stereo not given)	2.72% (inactive)
Cc1ccc(S(=O)(=O)NNC(=O)Nc2cccc3ccccc23)cc1	-0.11% (inactive)
CC(C)OC(=O)c1ccc(COc2ccc3ccc(=O)oc3c2)o1	32.9% (inactive)
CC[C@]12c3[nH]c4ccc(Cl)cc4c3CCN1C(=O)[C@@H](CC(=O)NCCCOC)C[C@@H]2C(=O)N1CCN(C(=O)c2ccco2)CC1	3.68% (inactive)
CC(C)Cn1cnc2c1c(=O)n(CC(=O)NN)c(=O)n2Cc1ccccc1	3.73% (inactive)
O=c1cc(CN2CCN(c3cccc(Cl)c3)CC2)c2cc3c(cc2o1)CCCC3	-45.2% (inactive)
CCOC(=O)C1(Cc2ccccc2C)CCCN(C(=O)CCc2c(C)noc2C)C1 (stereo not given)	3.81% (inactive)
Cc1ccc(CN(Cc2cccnc2)C(=S)Nc2cccc(Cl)c2C)cc1	1.43% (inactive)
COc1ccccc1/C=C/C1=NC(=C\N(C)C)/C(=O)O1	54% (active)
CC(=O)NNC(=O)c1csc(Cc2c(Cl)sc3ccc(Cl)cc23)n1	45.8% (active)
CC1Cc2ccccc2N1CC(=O)Nc1ccc2c(c1)OC(F)(F)O2 (stereo not given)	-5.99% (inactive)
O=C1c2ccccc2C(c2nc3ccccc3[nH]2)N1c1ccccc1 (stereo not given)	4.84% (inactive)
COc1ccc2nc(C)cc(Nc3cccc(C(=O)O)c3)c2c1	-12.3% (inactive)
CCCCC(=O)N(C)c1c(CC)nc2c(OCc3ccc(Cl)cc3Cl)cccn12	8.51% (inactive)
Cc1cc(C)c2cc(CN(Cc3cccs3)Cc3nnnn3CC3CCCO3)c(=O)[nH]c2c1 (stereo not given)	-8.71% (inactive)
CCOc1ccc2[nH]c(=O)c(CN(Cc3nnnn3CCc3ccccc3)CC3CCCO3)cc2c1 (stereo not given)	44% (active)
N#Cc1ccccc1CN1C(=O)S/C(=C/c2cccn2-c2cccc(C(=O)O)c2)C1=O	-29.6% (inactive)
O=C(O)C1C2C=CC(C2)C1C(=O)NCc1ccccc1 (stereo not given)	-4.12% (inactive)
O=C(OCc1ccccc1)N1CCC2CC1c1cc(N3CCN(S(=O)(=O)c4cc(Cl)cc(Cl)c4)CC3)ccc12 (stereo not given)	19.3% (inactive)

Compound	inhibition
COc1cccc(NC(=O)c2nn(-c3ccc(OC)cc3OC)c(=O)c3ccccc23)c1	-9.58% (inactive)
c1ccc(-c2[nH]ncc2-c2nc3ccccc3[nH]2)cc1	44.3% (active)
COC(=O)c1ccc2c(c1)S(=O)(=O)NC(=NCCCN1CCOCC1)S2	-10.1% (inactive)
O=C(c1cc(-c2ccco2)nc2ccccc12)N(Cc1nnc(-c2ccc(Cl)cc2)o1)C1CC1	38.9% (active)
COc1ccc(C(=O)NC(C)c2nccs2)cc1OC1CCN(C(C)C)CC1 (stereo not given)	-0.68% (inactive)
C=CCC(CC=C)(C(N)=O)c1ccccc1	-5.36% (inactive)
O=C(N/N=C/c1ccsc1)c1cc(O)cc(O)c1	-1.8% (inactive)
CC(C)(C)c1cc2cccnc2n1Cc1ccccc1	24.2% (inactive)
O=S(=O)(NCCCN1CCOCC1)c1ccc(F)c(Cl)c1	-7.79% (inactive)
N#Cc1ccc(S(=O)(=O)NCC(=O)OCC(=O)NCCc2ccccc2)cc1	-11.3% (inactive)
COc1c(C(C)C)oc2cc3oc(=O)ccc3cc12	36.1% (inactive)
O=C(N[C@H]1C/C=C\C(c2ccc(F)cc2)N(Cc2ccccc2)C(=O)C1)OCC1c2ccccc2-c2ccccc21 (stereo not given in full)	-23.7% (inactive)
COCCn1c(Cc2cccn2C)nnc1SCC(=O)Nc1nccs1	-1.55% (inactive)
Cc1ccc(C)c(NC(=O)NNC(=O)c2ccc3ccccc3c2O)c1	41.2% (active)
COc1ccc(C2C(C#N)=C(N)N(c3ncn[nH]3)C3=C2C(=O)CCC3)cc1 (stereo not given)	-6.24% (inactive)
O=C1c2cccc3cccc(c23)N1CN1CCN(c2ccccn2)CC1	38.1% (active)
O=C1N[C@H](Cc2c[nH]c3ccccc23)COC(=O)[C@H](Cc2ccc(F)cc2)C/C=C\C[C@H]1CC(=O)N(CCO)Cc1ccccc1	-4.67% (inactive)
O=C(c1ccc(Cl)cc1)N1N=C(c2ccccn2)CC1(O)C(F)(F)F (stereo not given)	46% (active)
O=C(Nc1ccc(-c2cscn2)cc1)C1CCCN(Cc2ccc(CO)o2)C1 (stereo not given)	5.08% (inactive)
COc1ccc(OC)c(/C=N/NC(=O)c2ccc[n+](CC(=O)c3ccccc3)c2)c1	-1.66% (inactive)
CCC(C)(C(=O)NC1CCCC1)N(C(=O)CNC(C)=O)c1ccc(C)cc1 (stereo not given)	-5.51% (inactive)
CCCn1c(C2CCCN2c2nc(-c3ccc(OC)cc3)cs2)nc2ccccc21 (stereo not given)	-26.8% (inactive)
CCOC(=O)CSc1nc2c(c(=O)n(Cc3ccccc3Cl)c(=O)n2C)n1C	-3.76% (inactive)
